Whole data set: some 24,000 sequences, median “enrichment r” near 0.99, cut for the highest 2% near 3.7. The list comes from a sample in which the highest values are over-represented; it also holds similar and randomly drawn sequences.
B1: chr4:76721835:76721836:+_ENSG00000138768_ENST00000264904|hu_mus|hu_hu_hu_mus_True|68_78 (ssRNA)
RNA: GGGAGUUCUACAGUCCGACGAUCGUUUGGCUGGGGUUUCUGAGACGCUCUGGAAUAAACUCAUGUUUGCUAAUAAAAUCCUAGUUUCUCUAUGAAAUUCUCUUUGCCAAUCCUCUUCUCUAUUAGUUGCUUUAGUUUCUCUUUCAACAGAGGAUUGAGCAUCA
B2: chr14:62224477:62224478:+_ENSMUSG00000035235_ENSMUST00000039562|mus_hu|FALSE|FALSE (ssRNA)
RNA: GGGAGUUCUACAGUCCGACGAUCUUCAUUGAAAAUGAAAAACCCAUCUGUCACCUGUUCCCAGUAAAAAACUGAUUGUUCUAUGAAAUCGGCUGUUUUAGUCAGAUAGGAACUGAAGUUUGAAAGACAGCCUUUCCAAGUUGCCAACAGAGGAUUGAGCAUCA
B3: 31895827_31897285_3242_CDS_ENSMUSG00000042323_ENSMUST00000112095|mouse|control|control (ssRNA)
RNA: GGGAGUUCUACAGUCCGACGAUCCCAACAGCCGUACAACCAUUUUUCACCAGCUGAAUCCUCCCACAGUCUCUCAAUACACACUAUAUGUGGUUGUAGAUUGGCCUCCGCAGGUUCAACAUAGACAUAAUCUCCGACAUGAUACAACAGAGGAUUGAGCAUCA
B4: chr14:76906223:76906224:+_ENSMUSG00000022010_ENSMUST00000022587|mus_mus|FALSE|FALSE (ssRNA)
RNA: GGGAGUUCUACAGUCCGACGAUCCACUUCCUCCCUCACCGCAUACAUCAAAUGGCUUUUCACCAGAUCCAUAGCUUGCUCUAUUUUGUUGUCGAUAGCUACCACACUUGCACCAGAGCUAUUGUCAAGUCUCACGGAAGCGUUCAACAGAGGAUUGAGCAUCA
B5: 77377103_77377223_5427_3pUTR_ENSG00000048649_ENST00000308488|human|control|control (ssRNA)
RNA: GGGAGUUCUACAGUCCGACGAUCUACAGUCCACCCAGGCCUUAAGAAAGACCACAUUCAUUUCACUAAUAACUCUCCAUCAGACACAAUAUAUUUGAGGCCACCUUAUUACCACUGCAUAAAGCUUAUUUAAAAAAAUUUGUUCAACAGAGGAUUGAGCAUCA
B6: 55618536_55618656_2401_CDS_ENSG00000126787_ENST00000247191|human|control|control (ssRNA)
RNA: GGGAGUUCUACAGUCCGACGAUCAACAUCUGAAAUUCCUUCUUUUUUGUUAGUAUUAAUAUCAUCUGCUACUCCACCAGCAAGAAGAGGCAAACUCAUUCUCUCACUGGAUAAACAAUCCACCUUCAAGUCUGUCUUAUUUACCAACAGAGGAUUGAGCAUCA
B7: chr9:108650075:108650076:+_ENSMUSG00000032601_ENSMUST00000035220|mus_mus|FALSE|FALSE (ssRNA)
RNA: GGGAGUUCUACAGUCCGACGAUCAGCAAUUUGUUUAUGUAAACAGCACAGAGGUUAAACAAAACAAAACAAAACAAAAACCUACUAAAUACAAACAACAAAAACCCUAACCCAGAUAACCUUUCCUGGCUACUACUGGAAAGACAACAGAGGAUUGAGCAUCA
B8: chr1:71529667:71529668:-_ENSG00000132485_ENST00000254821|hu_hu|FALSE|FALSE (ssRNA)
RNA: GGGAGUUCUACAGUCCGACGAUCUUGUCACUGGAAAUACUGUUAAGAGAAACCUUUUUAUUUUUUAAACCAGAAAACAAACUAAAGCUCAUGUGACCAGAUUUUAAUUUUGAGAAAUAAACUCCAAAAGCAUUUUAAGCCAUACAACAGAGGAUUGAGCAUCA
B9: 39249924_39250044_1625_CDS_ENSG00000115904_ENST00000402219|human|control|control (ssRNA)
RNA: GGGAGUUCUACAGUCCGACGAUCACUCCGGUACUGUAAAGAUAUCAAUGCUGCCAUCCAAUUGUUUUUCUCUUCAGCUGACUUGGCAGAAAAUAUAACACUAUUUUCAUCUUUUAAAAUUAUUUCAAAAGCAUGCUUGUAUUCCAACAGAGGAUUGAGCAUCA
B10: chr2:32530853:32530854:+_ENSG00000119820_ENST00000437765|hu_mus|FALSE|FALSE (ssRNA)
RNA: GGGAGUUCUACAGUCCGACGAUCUUCAGAAUUCUGACCAAAAAAAAGAAAAAAAAAUCCCAGAUAACUGCAAUUACUUAAAUACAAAAAAUAUUGUUUUAAAAAGACUUUAAGCCUGCCUCUCUAUCUGGAAUGUAUAAAAUUCAACAGAGGAUUGAGCAUCA
B11: chr14:76904430:76904431:+_ENSMUSG00000022010_ENSMUST00000022587|mus_mus|mus_mus_mus_hu_True|58_108 (ssRNA)
RNA: GGGAGUUCUACAGUCCGACGAUCUGCUGGAAAAAAAACCCUCGUGGAAAAAAAGAGGGAACACCAGCAGCCUUGUACAAACUAGAUAAAAUCUUCUGGCUUUCCGCAGCCCAGGGAGAAACAGAAAACGGCAGCCCUAAUUUACAACAGAGGAUUGAGCAUCA
B12: chr5:143665338:143665339:-_ENSMUSG00000029580_ENSMUST00000100497|mus_hu|FALSE|FALSE (ssRNA)
RNA: GGGAGUUCUACAGUCCGACGAUCCACCUUCACCGUUCCAGUUUUUAAAUCCUGAGUCAAGCCAAAAAAAAAAAAAAAACCAAAACAAAACAAAAAAAACAAAUAAAGCCAUGCCAAUCUCAUCUUGUUUUCUGCGCAAGUUAGCAACAGAGGAUUGAGCAUCA
B13: chr1:109605425:109605426:-_ENSG00000197780_ENST00000461096|hu_mus|FALSE|FALSE (ssRNA)
RNA: GGGAGUUCUACAGUCCGACGAUCUUUAAUCAACUCUCCGUUCUCACAAUUAAAGUACUUACAUUUCCGUCACUAGAGCACAGCCAGAAACACCUGGGCUGGCAUCGGCUCUUUAAGCCCUGCCGUUCCCACUACUGAGGCAUUCAACAGAGGAUUGAGCAUCA
B14: chr3:124025330:124025331:+_ENSMUSG00000044528_ENSMUST00000058994|mus_mus|FALSE|FALSE (ssRNA)
RNA: GGGAGUUCUACAGUCCGACGAUCGUUUAAUCUUAAUUCCCACCACCACUCAUACCGCUGCCAACCCUUAAAAACACAUUAGACAAUAACAAUAGCAAUAUUUAAAAAAGCACGACCCGUUCUGAAAAACAGAAACUCUCUAGCCAACAGAGGAUUGAGCAUCA
B15: 24817595_24818005_4380_CDS_ENSG00000090905_ENST00000315183|human|control|control (ssRNA)
RNA: GGGAGUUCUACAGUCCGACGAUCCUGAUGGAGUGGCUGCUGCUGAGAUGGUGGAGUCUGCUGCUUCACCAACAGGUUUGGAUCAAGUUGACGAGAUUGUUGCAUCAUUUGCUGCUGCACACUAAGAGGUCGACCCUGCUGGUCCAACAGAGGAUUGAGCAUCA
B16: chr10:33190432:33190433:-_ENSG00000150093_ENST00000302278|hu_mus|hu_hu_hu_mus_True|1_48 (ssRNA)
RNA: GGGAGUUCUACAGUCCGACGAUCUACAUUUUCCAAACCUGCAUGUGAAUAAAACCCUGGCCACAGAGCCCCAAAACUACCCUACUGUGACUAUGGAGCUGCUGCUGUGAGCUUGGUGUUGCAAAAUCCGCCUGAGUCAGUACUCAACAGAGGAUUGAGCAUCA
B17: 17505014_17509309_214_5pUTR_ENSMUSG00000019370_ENSMUST00000019514|mouse|control|control (ssRNA)
RNA: GGGAGUUCUACAGUCCGACGAUCCAUGGCGAGGCACCGGUAUCCGGAGCUCGGGGAUCGAGGUUACUCUGGCGGCGGCAGCAGCUGCAGCAGCUCGAGCUCCGCCGCGCGUCCGCGCCUCCACACUCUUUGCCCGCAGCGCGCCAACAGAGGAUUGAGCAUCA
B18: chr8:80553714:80553715:+_ENSG00000104435_ENST00000220876|hu_mus|motif|central (ssRNA)
RNA: GGGAGUUCUACAGUCCGACGAUCAGCCUCCAGCUUUUUCUGAAUCUCCUCCAGAGACAGGUCUUUCUUCUUUGGAGAAGCGGGAGUUCGUGGAGCUUCUGAGAUGGGAGAUGGUGGCUUCAAGAUCAGCUCAAAAGCCUGGCCCAACAGAGGAUUGAGCAUCA
B19: chr11:100577090:100577091:-_ENSMUSG00000019173_ENSMUST00000107364|mus_hu|motif|central (ssRNA)
RNA: GGGAGUUCUACAGUCCGACGAUCCUGCACUGACCCCACUGUCCCCAUAUACAAGGGUUGGGGGGCAAGAGCAUGUGGCGGCUCCCAGCAAGGGAAAAUGGGAGAGCAGUAGAAAGGGGAGGAAGUGGGAAGAGCAGAAGAUCACAACAGAGGAUUGAGCAUCA
B20: chr1:89687925:89687926:+_ENSMUSG00000026289_ENSMUST00000027512|mus_hu|FALSE|FALSE (ssRNA)
RNA: GGGAGUUCUACAGUCCGACGAUCCCAGGACAGGGCUGCAGGAGCCCAUGUGCUUCUUCUGAGGAGGGCACUGGGGUCCUCCCAGCCCUGAGAGCCCCGUCAGUACUGUGCCCACAGCACAGCUUUGCAUCCUUUGUCCACACUCAACAGAGGAUUGAGCAUCA
B21: chr3:33038425:33038426:-_ENSG00000170266_ENST00000307363|hu_mus|FALSE|FALSE (ssRNA)
RNA: GGGAGUUCUACAGUCCGACGAUCGGUGGGAGGUCAGGCAAGGCGGGGCUGCAAAGUCACCAGCAGGGUACACACAUUCCAGAAAUGUAGCUUCCAUUCUAGCACAACAAAGGUGAUCCGUGUAACCAGAGUAGAGCUGUGCUCCAACAGAGGAUUGAGCAUCA
B22: 105885974_105886094_2527_3pUTR_ENSG00000135966_ENST00000393359|human|control|control (ssRNA)
RNA: GGGAGUUCUACAGUCCGACGAUCCAGCAGCGUGUGAAAGAGUUGCUGGCGGUGGGGUGGGUCUCGGCCCUCGGAGCACCACAGGCAGUAGUCCUCGGCCGCUGCAAAGUCCUGCAGCUCGUGCACCAGGAUAUGCAGCGCCUUCAACAGAGGAUUGAGCAUCA

What follows are binders tested against T1, UNK ZnF1-3 (human, UniProt Q9C0B0 31-174) (assay: nsRBNS (natural sequence RNA bind-n-seq); RBNS binding buffer (assumed for nsRBNS): 25 mM Tris pH 7.5, 150 mM KCl, 3 mM MgCl2, 0.01% Triton X-100, 500 ug/ml BSA, 20 U/ml SUPERase-In, 4 C; UNK is unkempt and MSI1 is Musashi-1; names of the RNAs are library labels; protein concentration not given here; high values mean tight binding).
T1 sequence: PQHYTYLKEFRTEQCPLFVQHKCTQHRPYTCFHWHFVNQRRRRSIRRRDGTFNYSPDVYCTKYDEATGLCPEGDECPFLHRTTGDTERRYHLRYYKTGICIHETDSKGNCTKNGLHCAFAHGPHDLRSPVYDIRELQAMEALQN
Work on B1 yielded a binding signal of 0.621 enrichment R. For B2, the binding signal was 0.96 enrichment R. B3 gave a binding signal of 1.01 enrichment R. With B4 the binding signal was 1.04 enrichment R. In the case of B5, the binding signal is reported as 3.78 enrichment R. B6 was tested, and the binding signal was 1.29 enrichment R. In the case of B7, the binding signal is reported as 4.03 enrichment R. B8 was tested, and the binding signal was 1.66 enrichment R. B9 showed a binding signal of 1.14 enrichment R. Work on B10 yielded a binding signal of 4.78 enrichment R. Work on B11 yielded a binding signal of 2 enrichment R. B12 gave a binding signal of 2.75 enrichment R. Work on B13 yielded a binding signal of 0.922 enrichment R. B14 gave a binding signal of 4.17 enrichment R. B15 was tested, and the binding signal was 0.736 enrichment R. Binder B16 has a binding signal of 1.02 enrichment R. With B17 the binding signal was 0.975 enrichment R. In the case of B18, the binding signal is reported as 1.22 enrichment R. In the case of B19, the binding signal is reported as 1.93 enrichment R. Binder B20 has a binding signal of 0.419 enrichment R. B21 showed a binding signal of 1.42 enrichment R. With B22 the binding signal was 0.509 enrichment R.

Source: article PMC12136788
